Like-named read-outs stand apart in the source and are kept apart here.

The subject of one assay is CDC7. The arrangement: species or system human, MV4-11 + K-562 + COLO205 + SK-N-BE2 + OVCAR-8. The following applies: read-out: apparent Kd; compound concentrations:100 nM and 1000 nM (sheet 'Samples'); n = 1.
The next assay relates to PIK3CD. The arrangement: species or system human, MV4-11 + K-562 + COLO205 + SK-N-BE2 + OVCAR-8. To be noted: read-out: apparent Kd; compound concentrations:100 nM and 1000 nM (sheet 'Samples'); n = 1.
A further assay deals with TGFBR1. The arrangement: species or system human, MV4-11 + K-562 + COLO205 + SK-N-BE2 + OVCAR-8. To be noted: read-out: apparent Kd; compound concentrations:100 nM and 1000 nM (sheet 'Samples'); n = 1.
The next assay has as its system CDC42. Also on record: species or system human, MV4-11 + K-562 + COLO205 + SK-N-BE2 + OVCAR-8. To be noted: read-out: apparent Kd; compound concentrations: 100 nM and 1000 nM (sheet 'Samples'), CATDS: 0.115085372614253; n = 1.
The test system of the next assay is EGFR. The arrangement: species or system human, MV4-11 + K-562 + COLO205 + SK-N-BE2 + OVCAR-8. The following applies: read-out: apparent Kd; compound concentrations: 100 nM and 1000 nM (sheet 'Samples'), CATDS: 0.71685181489177596; n = 1.
A further assay relates to ERBB3. The arrangement: species or system human, MV4-11 + K-562 + COLO205 + SK-N-BE2 + OVCAR-8. To be noted: read-out: apparent Kd; compound concentrations: 100 nM and 1000 nM (sheet 'Samples'), CATDS: 0.132982955491593; n = 1.
In the next assay the test system is NNT. The arrangement: species or system human, MV4-11 + K-562 + COLO205 + SK-N-BE2 + OVCAR-8. The following applies: read-out: apparent Kd, compound concentrations: 100 nM and 1000 nM (sheet 'Samples'), n = 1.
For another assay, the system named is RAB5C. The arrangement: species or system human, MV4-11 + K-562 + COLO205 + SK-N-BE2 + OVCAR-8. To be noted: read-out: apparent Kd; compound concentrations: 100 nM and 1000 nM (sheet 'Samples'), CATDS: 0.157008240219803; n = 1.
The next assay has as its system RIPK2. The arrangement: species or system human, MV4-11 + K-562 + COLO205 + SK-N-BE2 + OVCAR-8. The following applies: read-out: apparent Kd; compound concentrations: 100 nM and 1000 nM (sheet 'Samples'), CATDS: 0.27482887705752401; n = 1.
The test system of another assay is CDK16. Also on record: species or system human, MV4-11 + K-562 + COLO205 + SK-N-BE2 + OVCAR-8. The following applies: read-out: apparent Kd, n = 1.
The next assay relates to CDK17. The arrangement: species or system human, MV4-11 + K-562 + COLO205 + SK-N-BE2 + OVCAR-8. To be noted: read-out: apparent Kd, n = 1.
The test system of the next assay is CDKL5. The arrangement: species or system human, MV4-11 + K-562 + COLO205 + SK-N-BE2 + OVCAR-8. To be noted: read-out: apparent Kd, n = 1.
Another assay relates to CLK1. Also on record: species or system human, MV4-11 + K-562 + COLO205 + SK-N-BE2 + OVCAR-8. To be noted: read-out: apparent Kd, n = 1.
The subject of the next assay is CLK4. Also on record: species or system human, MV4-11 + K-562 + COLO205 + SK-N-BE2 + OVCAR-8. To be noted: read-out: apparent Kd, n = 1.
The subject of another assay is DYRK1A. Also on record: species or system human, MV4-11 + K-562 + COLO205 + SK-N-BE2 + OVCAR-8. To be noted: read-out: apparent Kd, n = 1.
The subject of the next assay is GSK3A. Also on record: species or system human, MV4-11 + K-562 + COLO205 + SK-N-BE2 + OVCAR-8. To be noted: read-out: apparent Kd, compound concentrations: 100 nM and 1000 nM (sheet 'Samples'), n = 1.
A further assay has as its system GSK3B. Also on record: species or system human, MV4-11 + K-562 + COLO205 + SK-N-BE2 + OVCAR-8. The following applies: read-out: apparent Kd, n = 1.
Another assay deals with CDK9. Also on record: species or system human, MV4-11 + K-562 + COLO205 + SK-N-BE2 + OVCAR-8. To be noted: read-out: apparent Kd, compound concentrations: 100 nM and 1000 nM (sheet 'Samples'), n = 1.
For the next assay, the system named is SMG1. The arrangement: species or system human, MV4-11 + K-562 + COLO205 + SK-N-BE2 + OVCAR-8. The following applies: read-out: apparent Kd; compound concentrations: 100 nM and 1000 nM (sheet 'Samples'), CATDS: 7.6423635677126206E-2; n = 1.
For the next assay, the system named is CDK2. Also on record: species or system human, MV4-11 + K-562 + COLO205 + SK-N-BE2 + OVCAR-8. To be noted: read-out: apparent Kd; compound concentrations: 100 nM and 1000 nM (sheet 'Samples'), CATDS: 3.2251458753321499E-2; n = 1.
The subject of the next assay is CDK4. Also on record: species or system human, MV4-11 + K-562 + COLO205 + SK-N-BE2 + OVCAR-8. To be noted: read-out: apparent Kd; compound concentrations: 100 nM and 1000 nM (sheet 'Samples'), CATDS: 3.5176707262462401E-2; n = 1.
For another assay, the system named is CSNK1D. Also on record: species or system human, MV4-11 + K-562 + COLO205 + SK-N-BE2 + OVCAR-8. The following applies: read-out: apparent Kd; compound concentrations: 100 nM and 1000 nM (sheet 'Samples'), CATDS: 3.5838047250471398E-2; n = 1.
The subject of another assay is CSNK1E. Also on record: species or system human, MV4-11 + K-562 + COLO205 + SK-N-BE2 + OVCAR-8. The following applies: read-out: apparent Kd; compound concentrations: 100 nM and 1000 nM (sheet 'Samples'), CATDS: 3.1149336029707601E-2; n = 1.
The subject of another assay is FLT3. The arrangement: species or system human, MV4-11 + K-562 + COLO205 + SK-N-BE2 + OVCAR-8. To be noted: read-out: apparent Kd; compound concentrations: 100 nM and 1000 nM (sheet 'Samples'), CATDS: 6.99540125282513E-2; n = 1.
Another assay concerns ICK. Also on record: species or system human, MV4-11 + K-562 + COLO205 + SK-N-BE2 + OVCAR-8. The following applies: read-out: apparent Kd; compound concentrations: 100 nM and 1000 nM (sheet 'Samples'), CATDS: 8.4231126757800603E-2; n = 1.
The test system of a further assay is NEK9. Also on record: species or system human, MV4-11 + K-562 + COLO205 + SK-N-BE2 + OVCAR-8. The following applies: read-out: apparent Kd; compound concentrations: 100 nM and 1000 nM (sheet 'Samples'), CATDS: 3.4709334986352897E-2; n = 1.
A further assay concerns NUAK1. The arrangement: species or system human, MV4-11 + K-562 + COLO205 + SK-N-BE2 + OVCAR-8. To be noted: read-out: apparent Kd; compound concentrations: 100 nM and 1000 nM (sheet 'Samples'), CATDS: 4.2227707983222298E-2; n = 1.
The next assay concerns the target Q6ZSR9 (human, UniProt Q6ZSR9). The arrangement: species or system MV4-11 + K-562 + COLO205 + SK-N-BE2 + OVCAR-8. To be noted: read-out: apparent Kd; compound concentrations: 100 nM and 1000 nM (sheet 'Samples'), CATDS: 7.3176607259513596E-2; n = 1.
A further assay deals with RIOK2. Also on record: species or system human, MV4-11 + K-562 + COLO205 + SK-N-BE2 + OVCAR-8. The following applies: read-out: apparent Kd; compound concentrations: 100 nM and 1000 nM (sheet 'Samples'), CATDS: 3.29501520790835E-2; n = 1.
Another assay deals with TGFBR2. Also on record: species or system human, MV4-11 + K-562 + COLO205 + SK-N-BE2 + OVCAR-8. To be noted: read-out: apparent Kd; compound concentrations: 100 nM and 1000 nM (sheet 'Samples'), CATDS: 8.2747157817186001E-2; n = 1.
Setting [1] is: compound concentrations:100 nM and 1000 nM (sheet 'Samples').

Chain of Q6ZSR9 (Q6ZSR9 whole entry, looked up): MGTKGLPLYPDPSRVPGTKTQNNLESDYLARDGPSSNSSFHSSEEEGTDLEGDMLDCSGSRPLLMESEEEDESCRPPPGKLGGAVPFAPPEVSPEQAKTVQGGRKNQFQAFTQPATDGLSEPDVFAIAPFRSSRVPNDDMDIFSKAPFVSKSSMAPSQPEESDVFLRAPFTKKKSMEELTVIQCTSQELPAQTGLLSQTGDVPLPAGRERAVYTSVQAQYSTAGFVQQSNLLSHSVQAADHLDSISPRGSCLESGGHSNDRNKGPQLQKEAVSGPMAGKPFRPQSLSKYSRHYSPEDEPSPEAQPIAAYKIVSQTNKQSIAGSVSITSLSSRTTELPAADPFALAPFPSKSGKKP

In the case of `c1ccc(-c2cc(-c3c[nH]nc3-c3ccccn3)ccn2)cc1` [GW576604X], the potency estimated from few doses with CDC7 was 1870 nM; with PIK3CD, 128 nM; in the assay with TGFBR1 it was 629 nM.
For the molecule `CN(C)c1cc2c(Nc3ccc4nc(Cc5ccccc5)[nH]c4c3)ncnc2cn1` [GW301888X], the potency estimated from few doses with CDC42 was 1800 nM; in the assay with EGFR, 19.1 nM; with ERBB3 it was 1030 nM; with NNT (CATDS: 0.11921325436386) it was 1550 nM; with RAB5C it was 599 nM; with RIPK2 it was 133 nM.
As for `CCN1CCC(CC(=O)Nc2n[nH]c3nnc(-c4cccc(F)c4F)cc23)CC1.O=C(O)[C@H](O)[C@@H](O)C(=O)O` [SB-698596-AC], the potency estimated from few doses is 53.3 nM in the assay with CDK16 (setting [1]); 995 nM in the assay with CDK17 (setting [1]); 46.9 nM with CDKL5 (setting [1]); 693 nM in the assay on CLK1 (setting [1]); 1420 nM with CLK4 (setting [1]); 1520 nM in the assay with DYRK1A (setting [1]). In addition, the figures for the potency estimated from few doses in the assay with GSK3A (CATDS: 0.61035791771228698) and with GSK3B (setting [1]) were 0.905 nM and 2.33 nM, respectively.
Regarding `CCN1CCC(C(=O)Nc2n[nH]c3nnc(-c4cccc(F)c4F)cc23)CC1.Cl` [SB-686709-A], the potency estimated from few doses in the assay on CDK16 (compound concentrations: 100 nM and 1000 nM (sheet 'Samples'), CATDS: 0.11637141533409) is 199 nM; in the assay on CDK17 (compound concentrations: 100 nM and 1000 nM (sheet 'Samples'), CATDS: 0.129072520880324), 132 nM; in the assay on CDK9 (CATDS: 8.2181630461084801E-2) it was 1050 nM; in the assay on CDKL5 (compound concentrations: 100 nM and 1000 nM (sheet 'Samples'), CATDS: 0.15820279930109701), 60.5 nM; in the assay on DYRK1A (compound concentrations: 100 nM and 1000 nM (sheet 'Samples'), CATDS: 8.3758685626984103E-2) it was 937 nM; with GSK3A (CATDS: 0.64867635498298803) it was 0.589 nM. In addition, the potency estimated from few doses with GSK3B (compound concentrations: 100 nM and 1000 nM (sheet 'Samples'), CATDS: 0.38395769159981902) is 1.75 nM; in the assay with SMG1 it was 1680 nM.
`COc1cccc(Nc2nccc(-c3cnn4ncccc34)n2)c1` [GW810576X]: the potency estimated from few doses in the assay on CDK16 (compound concentrations: 100 nM and 1000 nM (sheet 'Samples'), CATDS: 3.1157097879833801E-2) was 2230 nM; in the assay on CDK2 it was 1800 nM; in the assay on CDK4, 1130 nM; with CDK9 (CATDS: 6.6122234274616706E-2) it was 119 nM; in the assay on CDKL5 (compound concentrations: 100 nM and 1000 nM (sheet 'Samples'), CATDS: 0.306088725314409), 8.45 nM; in the assay with CLK1 (compound concentrations: 100 nM and 1000 nM (sheet 'Samples'), CATDS: 0.131869322388253) it was 29.2 nM. Moreover, the potency estimated from few doses with CLK4 (compound concentrations: 100 nM and 1000 nM (sheet 'Samples'), CATDS: 7.3732839889054297E-2) is 90.9 nM; in the assay with CSNK1D, 1030 nM; in the assay on CSNK1E, 2230 nM; in the assay with DYRK1A (compound concentrations: 100 nM and 1000 nM (sheet 'Samples'), CATDS: 4.1731549571109597E-2), 529 nM; in the assay on FLT3, 103 nM; in the assay with GSK3A (CATDS: 0.103253823443788), 45 nM. Also, the potency estimated from few doses with GSK3B (compound concentrations: 100 nM and 1000 nM (sheet 'Samples'), CATDS: 9.7411606637186801E-2) is 50.3 nM; with ICK, 67.5 nM; in the assay with NEK9 it was 1210 nM; in the assay with NNT (CATDS: 3.3051747730414797E-2), 1570 nM; with NUAK1, 505 nM; with Q6ZSR9, 92.6 nM. The results for the potency estimated from few doses in the assay on RIOK2 and in the assay with TGFBR2 were 1590 nM and 70.2 nM, respectively.

Source of the values: PMC11062922 (Nature Chemical Biology, 2023).
